Each structure is given as a SMILES string. Activity calls are given as the source filed them.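 Rule for the calls: active = compounds killing one labelled cell type while sparing the other, by normalised counts and ratio limits, not self-fluorescent; inactive = the rest.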

The assay can be described thus: EMT-state selective cytotoxicity in co-culture – imaging, PC-3E GFP, TEM4-18 mCherry, primary screen (AID 1345086).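 For all read-outs here: cells exposed to compound for 72 h before imaging.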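 For red/green cell ratio (normalised): normalised mesenchymal count divided by normalised epithelial count so high means epithelial killing.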 The conditions noted are these: PC-3E GFP / TEM4-18 mCherry co-culture, imaging cell counts, at 1 µM; for red/green cell ratio (normalised): actives lie on both sides, counts scaled to control wells, 1 = unselective.
Where [1] appears, read: measured here: epithelial PC-3E GFP cell survival.
[2] abbreviates: measured here: mesenchymal TEM4-18 mCherry cell survival.

As to `CC(C)[C@@H]1CCC(CO)=C[C@@H]1/C=C(\CO)C(=O)O`, the red/green cell ratio (normalised) is 0.88 (inactive). Under setting [1], this molecule gave a normalised cell number of 1.29. This molecule came in with a normalised cell number under setting [2] of 1.13.

Consider `O=C(O)c1c(Cl)nc(Cl)c2ccccc12`, for which the red/green cell ratio (normalised) is 1.02 (inactive). Besides, the normalised cell number under setting [1] turned out to be 0.97. The normalised cell number under setting [2] was determined as 0.99.

As to `O=C(O)CC1OCc2c(O)cccc21` (stereo not given), the red/green cell ratio (normalised) was 0.47 (inactive). The molecule further returned a normalised cell number under setting [1] of 0.95. This molecule showed a normalised cell number under setting [2] of 0.44.

Turning to `COc1cccc(Oc2c(O)cc(C)cc2CC(=O)c2cc(C)cc(O)c2C(=O)c2c(O)cccc2O)c1C(=O)O`, the red/green cell ratio (normalised) was 1.1 (inactive). Under setting [1], the normalised cell number amounted to 1.09. The molecule further displayed a normalised cell number under setting [2] of 1.21.

With `CC(C)(O)[C@@H]1CC[C@](C)([C@H]2[C@@H](O)C[C@@]3(C)C4C[C@H](O[C@@H]5O[C@H](CO)[C@@H](O)[C@H](O)[C@H]5O)C5C(C)(C)[C@@H](O[C@@H]6OC[C@@H](O)[C@H](O)[C@H]6O)CC[C@@]56C[C@@]46CC[C@]23C)O1` (stereo not given in full), the red/green cell ratio (normalised) is 0.94 (inactive). The molecule further had a normalised cell number under setting [1] of 0.98. Under setting [2], this molecule came in with a normalised cell number of 0.92.

Take `OCCN1C[C@H](O)[C@@H](O)C(O)C1CO` (stereo not given in full): the red/green cell ratio (normalised) was 1.19 (inactive). Moreover, under setting [1], the normalised cell number is 1.01. This molecule also returned a normalised cell number under setting [2] of 1.21.

On to `CC12CCC3C(CC3(C)C)C3(C1)OC(=O)CC(C(=O)O)C3CC2` (stereo not given), for which the red/green cell ratio (normalised) is 0.86 (inactive). Besides, the normalised cell number under setting [1] was 1.03. The molecule also had a normalised cell number under setting [2] of 0.88.

With `CC(=C\C(=O)O)/C=C(\C)C[C@H](C)CCCC[C@H]1OC(=O)[C@@H]1CO`, the red/green cell ratio (normalised) is 1 (inactive). Under setting [1], this molecule registered a normalised cell number of 0.95. Moreover, under setting [2], the normalised cell number was 0.95.

`CC(=O)O[C@H]1CC[C@@]2(C)C(=CCC3C2CC[C@@]2(C)C3CC[C@@H]2C(C)CCCC(C)C)C1` (stereo not given in full): the red/green cell ratio (normalised) is 1.16 (inactive). Under setting [1], the normalised cell number was 0.99. For the same molecule, the normalised cell number under setting [2] is 1.15.

`CC(=O)OC1(C)CC[C@@]23CC1C(C)(C)[C@@H]2CC[C@H]3C` (stereo not given in full): the red/green cell ratio (normalised) is 0.99 (inactive). Under setting [1], this molecule came in with a normalised cell number of 1.16. This molecule also had a normalised cell number under setting [2] of 1.15.

Consider `CC1OC(O[C@H]2/C=C/C=C/C=C/C=C/C=C/C=C/C=C/[C@H](C)[C@@H](O)[C@@H](C)[C@H](C)OC(=O)CC(O)CC(O)CCC(O)C(O)CC(O)C[C@]3(O)C[C@H](O)C(C(=O)O)C(C2)O3)C(O)[C@@H](N)C1O` (stereo not given in full), for which the red/green cell ratio (normalised) is 1 (inactive). In addition, the normalised cell number under setting [1] turned out to be 1.18. Further, the normalised cell number under setting [2] is 1.18.

As for `O=C(O)CCc1ccccc1O`, the red/green cell ratio (normalised) is 0.97 (inactive). The molecule further returned a normalised cell number under setting [1] of 1.1. Under setting [2], the normalised cell number is 1.07.

Turning to `COC(=O)C[C@H]1C2(C)CC34OC5(C)O[C@]6(C7/C(=C(/O)C(C)C)C(=O)O[C@@H](c8ccoc8)[C@]7(C)C(OC(C)=O)[C@@H](OC(C)=O)[C@]6(O5)C13C)[C@H](OC(C)=O)[C@@]4(O)C2OC(=O)C(C)C` (stereo not given in full), the red/green cell ratio (normalised) was 1.02 (inactive). Besides, the normalised cell number under setting [1] is 1.08. Besides, under setting [2], the normalised cell number was determined as 1.1.

With `COC(=O)C[C@H]1C(C)(C)C(=O)[C@@H]2CC3=C4CC(=O)O[C@@H](c5ccoc5)[C@]4(C)CCC3C1(C)C2=O` (stereo not given in full), the red/green cell ratio (normalised) is 1.01 (inactive). The molecule also gave a normalised cell number under setting [1] of 0.78. Under setting [2], this molecule returned a normalised cell number of 0.78.

With `C/C=C/[C@@H]1OC2=C(C(=O)O[C@H]2C)[C@H](O)[C@H]1O`, the red/green cell ratio (normalised) is 0.96 (inactive). Further, the normalised cell number under setting [1] worked out at 0.76. Under setting [2], the normalised cell number came to 0.73.

On to `CC[C@H](O)c1oc(=O)cc(OC)c1C`, for which the red/green cell ratio (normalised) was 0.96 (inactive). For the same molecule, the normalised cell number under setting [1] turned out to be 1.01. The same molecule returned a normalised cell number under setting [2] of 0.97.

For the molecule `CCCCCCCCC[C@H]1O[C@]2(O)CC[C@H](O)[C@]2(O)[C@@H]1O`, the red/green cell ratio (normalised) is 0.97 (inactive). This molecule had a normalised cell number under setting [1] of 0.93. Under setting [2], this molecule came in with a normalised cell number of 0.91.

With `CC[C@@H]1OC(=O)c2c(OC)cc(=O)oc21`, the red/green cell ratio (normalised) is 1.1 (inactive). This molecule yielded a normalised cell number under setting [1] of 1.01. The normalised cell number under setting [2] amounted to 1.11.

For the molecule `CO[C@H]1/C=C/O[C@@]2(C)Oc3c(C)c(O)c4c(O)c(c(/C=N/N5CCN(C)CC5)c(O)c4c3C2=O)NC(=O)/C(C)=C\C=C\[C@H](C)[C@H](O)[C@@H](C)[C@@H](O)[C@@H](C)[C@H](CC(C)=O)[C@@H]1C`, the red/green cell ratio (normalised) was 0.98 (inactive). This molecule registered a normalised cell number under setting [1] of 1.05. The normalised cell number under setting [2] was 1.03.

Consider `CC(CC(=O)N1CCOC1=O)N1C(=S)OC[C@@H]1Cc1ccccc1` (stereo not given in full), for which the red/green cell ratio (normalised) was 1.09 (inactive). The normalised cell number under setting [1] was 0.88. For the same molecule, the normalised cell number under setting [2] came out at 0.95.

Turning to `CC(CC(=O)N1CCOC1=O)N1C(=S)SC[C@H]1c1ccccc1` (stereo not given in full), the red/green cell ratio (normalised) is 0.8 (inactive). Under setting [1], the normalised cell number came out at 1.08. Moreover, the normalised cell number under setting [2] is 0.87.

In the case of `CC#C[C@]1(O)CCC2C3CCC4=CC(=O)CCC4=C3[C@@H](c3ccc(N(C)C)cc3)C[C@@]21C` (stereo not given in full), the red/green cell ratio (normalised) was 1 (inactive). The molecule further showed a normalised cell number under setting [1] of 1.09. Under setting [2], this molecule registered a normalised cell number of 1.09.

As to `CC(=O)OCC(=O)[C@H]1CCC2C3CC=C4C[C@@H](O)CC[C@]4(C)C3CC[C@@]21C` (stereo not given in full), the red/green cell ratio (normalised) is 0.94 (inactive). This molecule also registered a normalised cell number under setting [1] of 0.99. In addition, under setting [2], the normalised cell number came out at 0.93.

In the case of `C[C@@H]1C[C@H](O)/C=C/[C@H](O)[C@@H](O)CC(=O)O1`, the red/green cell ratio (normalised) is 0.87 (inactive). This molecule had a normalised cell number under setting [1] of 1.16. The normalised cell number under setting [2] is 1.02.

Regarding `NCC1O[C@@H](OC2C(N)C[C@@H](N)C(OC3OC(CO)[C@@H](O)C(N)[C@H]3O)[C@H]2O)C(O)[C@@H](O)C1O` (stereo not given in full), the red/green cell ratio (normalised) is 1.1 (inactive). In addition, the normalised cell number under setting [1] is 1.02. Further, under setting [2], the normalised cell number is 1.13.

For the molecule `C[C@@H]1CC[C@@]2(OC1)O[C@H]1CC3C4CC[C@H]5C[C@@H](O)CC[C@]5(C)C4CC[C@]3(C)[C@H]1[C@@H]2C` (stereo not given in full), the red/green cell ratio (normalised) was 0.88 (inactive). The normalised cell number under setting [1] is 1.17. Also, the normalised cell number under setting [2] came to 1.03.

In the case of `CC(CC(=O)N1C(=S)SC[C@@H]1c1ccccc1)N1C(=S)SC[C@@H]1c1ccccc1` (stereo not given in full), the red/green cell ratio (normalised) was 0.88 (inactive). The same molecule showed a normalised cell number under setting [1] of 1.18. Under setting [2], this molecule registered a normalised cell number of 1.04.

In the case of `C#C[C@]1(O)CCC2C3CCC4=CC(=O)CC[C@@H]4C3CCC21CC` (stereo not given in full), the red/green cell ratio (normalised) was 1.14 (inactive). Also, under setting [1], the normalised cell number came out at 1.07. The molecule further returned a normalised cell number under setting [2] of 1.21.

Consider `CCCCC/C=C/C1=C(CO)[C@H](O)[C@H]2O[C@H]2[C@@H]1O`, for which the red/green cell ratio (normalised) is 1 (inactive). Further, under setting [1], the normalised cell number worked out at 1.08. For the same molecule, the normalised cell number under setting [2] was 1.08.

Turning to `C=C(C)n1cc(C(=O)O)c(=O)c2cc(F)c(N3CC[C@@H](CN)C3)c(OC)c21`, the red/green cell ratio (normalised) is 1.13 (inactive). This molecule also gave a normalised cell number under setting [1] of 1.07. The molecule also showed a normalised cell number under setting [2] of 1.21.
